Screens as filed in PubChem BioAssay.
Hits are enriched below; roughly 2.9% of the tested compounds scored in any of these assays.
PI5P4K alpha inh – qHTS for Inhibitors of phosphatidylinositol 5-phosphate 4-kinase (PI5P4K); actives 1.2% (n = 330,000); Phosphatidylinositol 5-phosphate 4-kinase type-2 alpha (Homo sapiens), P48426; max response, %; PI5P4Kalpha enzyme, ADP-Glo luminescence, 60 min; stronger effect = lower value; AID 652105, 2013; active = max response of -50% or lower; inconclusive = between -30% and -50%; inactive = -30% or higher; also: value at the top dose of about 77 µM; % is scaled to controls: 0 for no effect and ±100 for the full control effect
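Luminescence from ADP-Glo served as readout of PI5P4Kalpha activity in a qHTS format. Reaction: enzyme, substrate, compound, ATP at 5 microM final, 60 min at RT.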
Pol eta inh-1 – qHTS for Inhibitors of Polymerase Eta; DNA polymerase eta (Homo sapiens), Q9Y253; recombinant Pol eta, fluorescent DNA replication assay; Potency, µM (top dose mostly 114 µM), without a hit: top-dose activity change, negative = inhibition, most hits filed as inhibitors; actives 1.2% (n = 390,000); AID 588591, 2011; also: potency is read from the fitted curve at half-maximal effect; % is scaled to controls: 0 for no effect and ±100 for the full control effect
Target sequence (Q9Y253 whole entry, looked up): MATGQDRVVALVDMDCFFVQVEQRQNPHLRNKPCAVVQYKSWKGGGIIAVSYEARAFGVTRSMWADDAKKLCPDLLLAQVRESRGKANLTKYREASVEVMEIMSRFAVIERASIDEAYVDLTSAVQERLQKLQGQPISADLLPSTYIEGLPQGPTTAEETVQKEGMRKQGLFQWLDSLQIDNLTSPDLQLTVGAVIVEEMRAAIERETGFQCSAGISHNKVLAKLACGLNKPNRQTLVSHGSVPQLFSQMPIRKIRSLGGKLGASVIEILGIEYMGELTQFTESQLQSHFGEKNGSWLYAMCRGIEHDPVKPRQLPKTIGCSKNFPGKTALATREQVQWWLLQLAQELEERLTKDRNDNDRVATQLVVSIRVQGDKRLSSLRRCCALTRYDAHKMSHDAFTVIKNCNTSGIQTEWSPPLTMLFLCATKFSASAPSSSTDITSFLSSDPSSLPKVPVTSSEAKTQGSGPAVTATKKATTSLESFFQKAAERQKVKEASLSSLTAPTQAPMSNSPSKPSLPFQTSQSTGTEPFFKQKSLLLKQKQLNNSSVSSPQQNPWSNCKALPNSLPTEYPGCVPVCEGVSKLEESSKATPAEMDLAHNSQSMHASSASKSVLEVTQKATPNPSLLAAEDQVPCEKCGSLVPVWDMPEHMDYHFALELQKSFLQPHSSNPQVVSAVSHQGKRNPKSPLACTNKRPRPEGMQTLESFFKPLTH
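Fluorescent replication assay: 50 nM final substrate added after a 15 min room-temperature compound preincubation with 10 nM enzyme. Signal taken at 0 min and again at 10 min.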
Pol kappa inh-1 – qHTS for Inhibitors of Polymerase Kappa; DNA polymerase kappa (Homo sapiens), Q9UBT6; purified Pol kappa, fluorescent DNA synthesis assay, 10 min; Potency, µM (highest dose often 107 µM), without a hit: at the top dose activity, negative = inhibition, usual class: inhibitors; actives 0.53% (n = 400,000); AID 588579, 2011; also: potency is read from the fitted curve at half-maximal effect; % is scaled to controls: 0 for no effect and ±100 for the full control effect
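50 nM final substrate added after 15 min RT preincubation of 10 nM Pol kappa with compound; fluorescence read at 0 and 10 min.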
12-LOX inh – Primary qHTS assay for inhibitors of human arachidonate 12S-lipoxygenase (ALOX12): Round 2 | Potency, µM (titrated, usually from 108 µM), for the others: at the highest dose activity change, negative = inhibition, most hits filed as inhibitors | AID 1671190, 2021 | purified 12hLO, xylenol orange hydroperoxide absorbance | actives 1.1% (n = 580,000) | Polyunsaturated fatty acid lipoxygenase ALOX12 (Homo sapiens), P18054; also: potency is read from the fitted curve at half-maximal effect; % is scaled to controls: 0 for no effect and ±100 for the full control effect
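Purified human 12hLO (150 nM final) in 25 mM Hepes, 0.01% Triton X-100, pH 7.0 was preincubated 15 min at room temperature with compound. Then 40 uM arachidonic acid was added, 30 min. Hydroperoxide was read by Fe-XO absorbance ratio 573/405 nm.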
POLI inh – qHTS for Inhibitors of Polymerase Iota. DNA polymerase iota (Homo sapiens), Q9UNA4. Pol iota fluorescent replication assay, 10 min. Potency, µM (series often up to 115 µM), for the others: at the top dose activity, negative = inhibition, usual class: inhibitors. actives 1% (n = 390,000). AID 588590, 2011; also: potency is read from the fitted curve at half-maximal effect
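Fluorescent replication assay read twice, at 0 min and 10 min after adding 50 nM (final) substrate. Enzyme (10 nM) and compounds were first incubated 15 min at room temperature; enzyme-free buffer wells were negative controls.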
POLB inh – qHTS Assay for Inhibitors of DNA Polymerase Beta | Potency, µM (titrated, usually from 114 µM), without a hit: at the top dose activity change, negative = inhibition, hits mostly inhibitors | AID 485314, 2010 | actives 1.3% (n = 340,000) | P06746 | Pol beta primer extension/strand displacement, fluorescence kinetic; also: potency is read from the fitted curve at half-maximal effect; % is scaled to controls: 0 for no effect and ±100 for the full control effect
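Reaction started by 50 nM substrate onto compound-treated Pol beta (10 nM, 15 min preincubation, room temperature); plates read at 0 min and 10 min. Normalized concentration-effect data fitted by four-parameter Hill equation.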
PGK validate – qHTS for inhibitors of Phosphogylcerate Kinase: Hit Validation Screen | shares compounds with Pol kappa inh-1 | TbPGK coupled GAPDH assay, Kinase-Glo luminescence | actives 79% (n = 500) | Potency, µM (titrated, usually from 57.5 µM), inactives show at the highest dose activity change, negative = inhibition, usual class: inhibitors; also: potency is read from the fitted curve at half-maximal effect; % is scaled to controls: 0 for no effect and ±100 for the full control effect; nearly all actives have a fitted effect of over 65% in size
Pol iota confirm – qHTS for Inhibitors of Polymerase Iota: Confirmatory Assay for Cherry-picked Compounds | shares compounds with Pol kappa inh-1 | Pol iota primer extension, TAMRA/BHQ fluorescence | Potency, µM, most hits filed as inhibitors | actives 77% (n = 1,500); also: potency is read from the fitted curve at half-maximal effect
GALK inh confirm – Confirmation Assay for Inhibitors of Human Galactokinase (GALK); shares compounds with Pol eta inh-1; purified GALK, Kinase-Glo ATP depletion luminescence; Potency, µM (doses to about 115 µM), for the others: at the highest dose activity, negative = inhibition, most hits filed as inhibitors; actives 70% (n = 150); AID 2015, 2009
Redox cycling – Confirmatory Assay for Inhibitors of Human Galactokinase (GALK): Phenol-HRP redox assay counterscreen. actives 40% (n = 150). shares compounds with Pol eta inh-1. AID 2035, 2009. Potency, µM (top dose mostly 115 µM), without a hit: at the highest dose activity change, negative = H2O2 signal, hits mostly inhibitors. Phenol red-HRP H2O2 redox cycling, absorbance 600 nm
HEK293 tox – Secondary Assay for Inhibitors of Human Galactokinase (GALK): HEK-293 Cell Viability Assay; AID 2547, 2010; shares compounds with Pol eta inh-1; Potency, µM (top dose mostly 46.1 µM), for the others: at the top dose activity change, negative = cytotoxicity, most hits filed as inhibitors; actives 10% (n = 170); HEK-293 viability, ATP luminescence (CellTiter-Glo), 24/48 h; also: potency is read from the fitted curve at half-maximal effect; % is scaled to controls: 0 for no effect and ±100 for the full control effect
Pol kappa inh-2 – qHTS for Inhibitors of Polymerase Kappa: Confirmatory Assay for Cherry-picked Compounds | shares compounds with Pol eta inh-1 | purified Pol-kappa, fluorescent strand-displacement substrate | Potency, µM, most hits filed as inhibitors | actives 76% (n = 920) | AID 720501, 2013; also: potency is read from the fitted curve at half-maximal effect
Pol eta inh-2 – qHTS for Inhibitors of Polymerase Eta: Confirmatory Assay for Cherry-picked Compounds | shares compounds with Pol eta inh-1 | Pol eta primer extension, TAMRA/BHQ fluorescence, 10 min | Potency, µM, hits mostly inhibitors | actives 64% (n = 2,600) | AID 720502, 2013; also: potency is read from the fitted curve at half-maximal effect
An asterisk follows results filed as active; ? = inconclusive; nt = not tested or not shown. Unless noted, calls follow the shape of the dose curve; as a rule, active = well fitted curve in the direction sought with a large enough effect; inconclusive = small, poorly fitted or top-dose-only effect, or another doubt; inactive = no such curve, though single readings can be large; an effect the other way counts as inactive or inconclusive.

SMILES	PI5P4K alpha inh	Pol eta inh-1	Pol kappa inh-1	12-LOX inh	POLI inh	POLB inh	Pol iota confirm	Pol eta inh-2	others
Cc1cc(Cl)ccc1OCC(=O)NCc1cccc(NC(=O)C2CC2)c1	nt	nt	nt	31.8%	nt	nt	nt	nt
O=C(NCc1ccc(Cl)cc1Cl)C1CCN(c2ncnc3nc[nH]c23)CC1	nt	nt	nt	-1.0%	nt	nt	nt	nt
O=c1cc(-c2ccc(O)cc2)oc2c(O)c(O)c(O)c(O)c12	-15.2	1.58µM*	10µM*	62.2%	10µM*	2.24µM*	7.52*	5.36*	PGK validate=0.919µM*;Pol kappa inh-2=4.74*
Cc1nnc(NC(=O)CCSCCC(=O)Nc2nnc(C)s2)s1	?	3.16µM*	79.4µM*	-6.6%	17.8µM*	28.2µM*	42.3*	26.9*	Pol kappa inh-2=21.2*
O=C(Nc1cccc(Oc2ccc(C(=O)O)c(C(=O)O)c2)c1)c1ccc(-c2ccccc2)cc1	?	22.4µM*	89.1µM*	6.2%	?	?	84.4*	?	PGK validate=14.6µM*;GALK inh confirm=23.7µM*;Redox cycling=4.3%;HEK293 tox=12.0%
O=C(NC(Nc1ccccc1F)C(=O)c1ccccc1)c1ccc(Cl)cc1 (centres undefined)	nt	nt	nt	-30.5%	nt	nt	nt	nt
C#CCOCCOCCOCCNc1nc(N2CCN(C(=O)[C@H](CCC(=O)O)n3cc(C(N)CO)nn3)CC2)nc(N2CCN(C(=O)[C@H](CCC(=O)O)n3cc(C(N)[C@H](C)CC)nn3)CC2)n1 (some centres undefined)	-0.8	8.1%	8.5%	nt	-11.1%	-3.7%	nt	nt
CC1(c2ccccc2)N(Cc2ccccc2C#N)C(=O)OC12CCN(C(=O)COc1ccccc1)CC2 (centres undefined)	nt	nt	nt	1.4%	nt	nt	nt	nt
O=C(O)C1Nc2c(O)cc(Cl)c([N+](=O)[O-])c2C2C=CCC12 (centres undefined)	-84.5*	1.26µM*	1.78µM*	?	?	0.251µM*	15*	4.78*	PGK validate=1.46µM*
COc1ccc(C=CC(=O)c2cc(O)ccc2O)cc1	-1.6	?	-18.2%	?	?	nt	nt	nt
S=c1[nH]nc(-c2ccncc2)n1/N=C/C=C/c1ccco1	?	28.2µM*	-88.6%	?	?	20µM*	42.3*	26.9*	Pol kappa inh-2=29.9*
O=[N+]([O-])c1cc(Cl)cc(/C=N/NC(=S)Nc2ccc(S(=O)(=O)N3CCOCC3)cc2)c1O	-85.0*	79.4µM*	?	?	?	?	?	?
C=CCn1c(SCC(=O)c2ccc(O)c(O)c2)nnc1-c1ccc(OC)cc1	-51.4*	10µM*	44.7µM*	?	50.1µM*	nt	?	?
COC(=O)C1=COC(OC2OC(CO)C(O)C(O)C2O)C2C1C=CC2(O)CO (centres undefined)	-25.4	17.8µM*	35.5µM*	-12.2%	39.8µM*	20µM*	33.6*	26.9*	PGK validate=8.19µM*
NS(=O)(=O)c1ccc(CCNC(=O)COC(=O)c2ccc([N+](=O)[O-])o2)cc1	1.2	?	-35.7%	?	35.5µM*	nt	84.4*	?
O=C(NC(=S)Nc1ccc(-c2ccccc2)cc1)c1ccccc1	16.8	-19.8%	-2.8%	?	0.8%	nt	nt	nt
Cc1cccc2c(N=NC(=O)c3ccc(NS(=O)(=O)c4cccs4)cc3)c(O)[nH]c12	-76.8*	11.2µM*	?	190.4%	?	nt	16.8*	19*
Cc1cccc(NC(=O)c2sc3nc(-c4cc5ccc(O)cc5oc4=O)[nH]c(=O)c3c2C)c1	nt	?	-3.2%	?	41.4%	?	nt	?
CCN1/C(=C/C=C/c2oc3ccc(-c4ccccc4)cc3[n+]2CC)Oc2ccc(-c3ccccc3)cc21	-57.1*	?	?	?	?	79.4µM*	29.9*	21.3*	Pol kappa inh-2=37.7*
COc1cc(C#N)ccc1OC(=O)c1ccc(F)cc1Cl	nt	nt	nt	-13.6%	nt	nt	nt	nt
CCOc1ccc(C2C3=C(CCCC3=O)Nc3ccc4ncccc4c32)cc1 (centres undefined)	-0.5	-7.9%	-25.7%	?	4.6%	-1.7%	nt	nt
CC1=C(C(=O)Nc2ccccc2)C(c2cccs2)n2nc(-c3ccccc3)nc2N1 (centres undefined)	nt	nt	nt	5.5%	nt	nt	nt	nt
O=C(O)c1cccc(S(=O)(=O)N2CCC(n3nnc4cc(C(F)(F)F)ccc43)CC2)c1	2.2	2.6%	-13.9%	1.9%	60.8%	45.8%	nt	nt	GALK inh confirm=?;Redox cycling=-24.6%;HEK293 tox=2.2%
